Measurements taken from PubChem BioAssay (NCATS).
Values without a mark were called inactive. For some of these results: Entries with a potency or affinity are not part of this list. Active and inactive are the calls of the source. The rule behind the calls is not given here.

Key:
[1] = Ebola virus entry assay, green fluorescence channel
[2] = Ebola virus entry assay, blue channel fluorescence
[3] = Ebola virus entry assay, ratio channel
[4] = Ebola virus entry assay, reporter ratio channel; Channel type: primary
[5] = Ebola virus entry assay, blue channel (ratio component)
Throughout, for efficacy: 0% is about no effect.

Question: What does the source list for CCCCc1ccc2nc(NC(=O)OC)[nH]c2c1?
Answer: efficacy [1]: 19%; AC50 [2]: 15.8 µM (active); outcome [3]: inactive; outcome [4]: inactive

Question: With COc1ccc2c(c1)c(CC(=O)O)c(C)n2C(=O)c1ccc(Cl)cc1 as the molecule, how does the efficacy [1] read?
Answer: The efficacy was 67.4%.

Question: And the outcome [2]?
Answer: Its outcome is “inactive”.

Question: What about the outcome [3] of the same molecule?
Answer: Its outcome is “inactive”.

Question: And the outcome [4]?
Answer: The outcome was “inactive”.

Question: Which results are given for COc1ccc2c(c1)c(CC(=O)OCC(=O)O)c(C)n2C(=O)c1ccc(Cl)cc1?
Answer: efficacy [1]: 44.7%; outcome [2]: inactive; outcome [3]: inactive; outcome [4]: inactive

Question: With Fc1ccc(C(c2ccc(F)cc2)N2CCN(C/C=C/c3ccccc3)CC2)cc1 as the molecule, how does the efficacy [1] read?
Answer: Its efficacy is 37.6%.

Question: What about the AC50 [2] of the same molecule?
Answer: Its AC50 is 12.6 µM (active).

Question: What about the AC50 [3] of the same molecule?
Answer: Its AC50 is 11.2 µM (active).

Question: What about the AC50 [4] of the same molecule?
Answer: The AC50 was 11.2 µM (active).

Question: For CSc1ccc2c(c1)C(N1CCN(C)CC1)Cc1ccccc1S2 (stereo unspecified), which efficacy [1] is on record?
Answer: The efficacy was -190%.

Question: What about the AC50 [2] of the same molecule?
Answer: Its AC50 is 3.55 µM (active).

Question: What about the AC50 [3] of the same molecule?
Answer: The AC50 was 3.16 µM (active).

Question: What about the AC50 [4] of the same molecule?
Answer: The AC50 was 3.16 µM (active).

Question: Which results are given for CCOc1ccc(Cc2nccc3cc(OCC)c(OCC)cc23)cc1OCC?
Answer: efficacy [1]: 94.1%; AC50 [2]: 39.8 µM (active); outcome [3]: inactive; AC50 [4]: 39.8 µM (active)

Question: What does the source list for C[C@@H](CN(C)C)CN1c2ccccc2Sc2ccccc21?
Answer: efficacy [1]: 66.9%; AC50 [2]: 8.91 µM (active); AC50 [3]: 10 µM (active); AC50 [4]: 10 µM (active)

Question: Which efficacy [1] does the source give for O=C(c1ccc(F)cc1)C1CCN(CCn2c(=S)[nH]c3ccccc3c2=O)CC1 here?
Answer: Its efficacy is 48.9%.

Question: What about the AC50 [2] of the same molecule?
Answer: The AC50 was 35.5 µM (active).

Question: And the AC50 [3]?
Answer: The AC50 was 17.8 µM (active).

Question: And the AC50 [4]?
Answer: Its AC50 is 17.8 µM (active).

Question: What does the source list for Oc1c(Cl)cc(Cl)c2cccnc12?
Answer: efficacy [1]: 73.4%; AC50 [2]: 39.8 µM (active); outcome [3]: inactive; AC50 [4]: 39.8 µM (active)

Question: With Cc1c(C)c2c(c(C)c1OC(=O)CCC(=O)OCCO)CC[C@@](C)(CCC[C@H](C)CCC[C@H](C)CCCC(C)C)O2 as the molecule, how does the efficacy [1] read?
Answer: The efficacy was -73.4%.

Question: And the AC50 [2]?
Answer: Its AC50 is 39.8 µM (active).

Question: What about the outcome [3] of the same molecule?
Answer: Its outcome is “inactive”.

Question: And the AC50 [4]?
Answer: The AC50 was 39.8 µM (active).

Question: Which results are given for CSc1ccc(/C=C2/C(C)=C(CC(=O)O)c3cc(F)ccc32)cc1?
Answer: efficacy [1]: 33.8%; outcome [2]: inactive; outcome [3]: inactive; outcome [4]: inactive

Question: For O=C(CCC1CCN(Cc2ccccc2)CC1)c1ccc2c(c1)NCCCC2, which efficacy [1] is on record?
Answer: Its efficacy is 114%.

Question: And the AC50 [2]?
Answer: Its AC50 is 7.08 µM (active).

Question: What about the AC50 [3] of the same molecule?
Answer: The AC50 was 7.08 µM (active).

Question: What about the AC50 [4] of the same molecule?
Answer: The AC50 was 7.08 µM (active).

Question: For COc1ccccc1N1CCN(CC(O)COc2cccc3ccccc23)CC1 (stereo unspecified), which efficacy [1] is on record?
Answer: Its efficacy is -101%.

Question: What about the AC50 [2] of the same molecule?
Answer: Its AC50 is 28.2 µM (active).

Question: And the AC50 [3]?
Answer: Its AC50 is 12.6 µM (active).

Question: And the AC50 [4]?
Answer: Its AC50 is 12.6 µM (active).

Question: Which efficacy [1] does the source give for CCCCOc1cc(C(=O)OCCN(CC)CC)ccc1N here?
Answer: The efficacy was 52.2%.

Question: And the AC50 [2]?
Answer: The AC50 was 31.6 µM (active).

Question: And the AC50 [3]?
Answer: The AC50 was 31.6 µM (active).

Question: What about the AC50 [4] of the same molecule?
Answer: Its AC50 is 31.6 µM (active).

Question: With CN(C)CCCSc1ccccc1NC(=O)/C=C/c1ccccc1 as the molecule, how does the efficacy [1] read?
Answer: The efficacy was 79.5%.

Question: And the AC50 [2]?
Answer: Its AC50 is 15.8 µM (active).

Question: And the AC50 [3]?
Answer: Its AC50 is 12.6 µM (active).

Question: And the AC50 [4]?
Answer: The AC50 was 12.6 µM (active).

Question: With CCCC(=O)O[C@]1(C(=O)CC)CC[C@H]2[C@@H]3CCC4=CC(=O)CC[C@]4(C)[C@H]3[C@@H](O)C[C@@]21C as the molecule, how does the outcome [5] read?
Answer: Its outcome is “inactive”.

Question: For O=C(Cn1ccnc1[N+](=O)[O-])NCCO, which efficacy [1] is on record?
Answer: The efficacy was -27.8%.

Question: And the outcome [2]?
Answer: Its outcome is “inactive”.

Question: And the outcome [3]?
Answer: Its outcome is “inactive”.

Question: And the outcome [4]?
Answer: Its outcome is “inactive”.

Question: What about the outcome [5] of the same molecule?
Answer: Its outcome is “inactive”.

Question: For O=C(/C=C/c1ccccc1)NCCO, which efficacy [1] is on record?
Answer: The efficacy was 100%.

Question: And the outcome [2]?
Answer: Its outcome is “inactive”.

Question: And the outcome [3]?
Answer: The outcome was “inactive”.

Question: And the AC50 [4]?
Answer: Its AC50 is 39.8 µM (active).

Question: And the outcome [5]?
Answer: The outcome was “inactive”.

Question: With COc1cc(NS(=O)(=O)c2ccc(N)cc2)nc(OC)n1 as the molecule, how does the efficacy [1] read?
Answer: The efficacy was 31.6%.

Question: And the outcome [2]?
Answer: Its outcome is “inactive”.

Question: What about the outcome [3] of the same molecule?
Answer: Its outcome is “inactive”.

Question: What about the outcome [4] of the same molecule?
Answer: The outcome was “inactive”.

Question: What about the outcome [5] of the same molecule?
Answer: The outcome was “inactive”.

Question: For C=C1C(=C/C=C2\CCC[C@]3(C)[C@@H]([C@H](C)/C=C/[C@@H](O)C4CC4)CC[C@@H]23)C[C@@H](O)C[C@@H]1O, which efficacy [1] is on record?
Answer: The efficacy was 59.6%.

Question: And the outcome [2]?
Answer: Its outcome is “inactive”.

Question: And the outcome [3]?
Answer: Its outcome is “inactive”.

Question: And the AC50 [4]?
Answer: The AC50 was 39.8 µM (active).

Question: And the outcome [5]?
Answer: The outcome was “inactive”.

Question: For COc1ccc(S(=O)(=O)N2c3ccc(Cl)cc3[C@@](O)(c3ccccc3Cl)[C@H]2C(=O)N2CCC[C@@H]2C(N)=O)cc1OC, which efficacy [1] is on record?
Answer: Its efficacy is 45%.

Question: What about the AC50 [2] of the same molecule?
Answer: Its AC50 is 10 µM (active).

Question: And the AC50 [3]?
Answer: Its AC50 is 10 µM (active).

Question: And the AC50 [4]?
Answer: The AC50 was 10 µM (active).

Question: What about the outcome [5] of the same molecule?
Answer: The outcome was “inactive”.

Question: With NCCc1ccc(O)c(O)c1 as the molecule, how does the efficacy [1] read?
Answer: Its efficacy is 28.6%.

Question: And the outcome [2]?
Answer: The outcome was “inactive”.

Question: What about the outcome [3] of the same molecule?
Answer: Its outcome is “inactive”.

Question: And the outcome [4]?
Answer: Its outcome is “inactive”.

Question: And the outcome [5]?
Answer: The outcome was “inactive”.

Question: With Nc1ccc2c(c1)CN1C(=O)c3ccccc3C1=N2 as the molecule, how does the efficacy [1] read?
Answer: The efficacy was 64.3%.

Question: What about the outcome [2] of the same molecule?
Answer: The outcome was “inactive”.

Question: And the outcome [3]?
Answer: The outcome was “inactive”.

Question: And the outcome [4]?
Answer: Its outcome is “inactive”.

Question: And the outcome [5]?
Answer: The outcome was “inactive”.

Question: For O=C(Nc1ccc(S(=O)(=O)N2CCOCC2)cc1)c1cc(Cl)ccc1NS(=O)(=O)c1ccc(Cl)s1, which efficacy [1] is on record?
Answer: Its efficacy is 119%.

Question: And the outcome [2]?
Answer: The outcome was “inactive”.

Question: What about the outcome [3] of the same molecule?
Answer: The outcome was “inactive”.

Question: And the AC50 [4]?
Answer: The AC50 was 39.8 µM (active).

Question: What about the outcome [5] of the same molecule?
Answer: The outcome was “inactive”.

Question: Which efficacy [1] does the source give for Nc1nc2ccccc2n1Cc1ccc(F)cc1 here?
Answer: Its efficacy is 54.1%.

Question: And the outcome [2]?
Answer: Its outcome is “inactive”.

Question: What about the outcome [3] of the same molecule?
Answer: The outcome was “inactive”.

Question: And the AC50 [4]?
Answer: The AC50 was 39.8 µM (active).

Question: What about the outcome [5] of the same molecule?
Answer: The outcome was “inactive”.

Question: What does the source list for O=C1OC2(c3ccc(O)cc3Oc3cc(O)ccc32)c2ccccc21?
Answer: AC50 [1]: 25.1 µM (active); outcome [2]: inactive; AC50 [3]: 7.94 µM (active); AC50 [4]: 7.94 µM (active); outcome [5]: inactive

Question: Which efficacy [1] does the source give for CCCCC/C=C\C/C=C\CCCCCCCC(=O)NC(C)c1ccccc1 (stereo unspecified) here?
Answer: The efficacy was 130%.

Question: And the outcome [2]?
Answer: The outcome was “inactive”.

Question: What about the outcome [3] of the same molecule?
Answer: Its outcome is “inactive”.

Question: And the AC50 [4]?
Answer: Its AC50 is 39.8 µM (active).

Question: And the outcome [5]?
Answer: Its outcome is “inactive”.

Question: Which efficacy [1] does the source give for O=Cc1ccccc1C=O here?
Answer: The efficacy was -22.6%.

Question: What about the outcome [2] of the same molecule?
Answer: The outcome was “inactive”.

Question: What about the outcome [3] of the same molecule?
Answer: The outcome was “inactive”.

Question: What about the outcome [4] of the same molecule?
Answer: Its outcome is “inactive”.

Question: What about the outcome [5] of the same molecule?
Answer: Its outcome is “inactive”.

Question: With CC1=C(CC(=O)O)c2cc(F)ccc2/C1=C\c1ccc(S(C)(=O)=O)cc1 as the molecule, how does the efficacy [1] read?
Answer: Its efficacy is 40.3%.

Question: And the outcome [2]?
Answer: Its outcome is “inactive”.

Question: And the outcome [3]?
Answer: Its outcome is “inactive”.

Question: And the AC50 [4]?
Answer: Its AC50 is 39.8 µM (active).

Question: What about the outcome [5] of the same molecule?
Answer: The outcome was “inactive”.

Question: Which efficacy [1] does the source give for CCOC(=O)OC(C)OC(=O)[C@@H]1N2C(=O)[C@@H](NC(=O)[C@H](N)c3ccccc3)[C@H]2SC1(C)C (stereo partly specified) here?
Answer: The efficacy was 47.6%.

Question: And the outcome [2]?
Answer: The outcome was “inactive”.

Question: What about the outcome [3] of the same molecule?
Answer: The outcome was “inactive”.

Question: What about the outcome [4] of the same molecule?
Answer: The outcome was “inactive”.

Question: And the outcome [5]?
Answer: Its outcome is “inactive”.

Question: Which efficacy [1] does the source give for CC[N+](CC)(CC)CCOc1ccc(/C=C/c2ccccc2)cc1 here?
Answer: The efficacy was 64.2%.

Question: What about the outcome [2] of the same molecule?
Answer: Its outcome is “inactive”.

Question: And the outcome [3]?
Answer: The outcome was “inactive”.

Question: And the AC50 [4]?
Answer: The AC50 was 39.8 µM (active).

Question: And the outcome [5]?
Answer: The outcome was “inactive”.
